Results on three compounds are retold here after PubChem BioAssay AID624264 (National Center for Advancing Translational Sciences (NCATS), 2012).

The other results are listed elsewhere or left out. Records with an inconclusive call do not appear. Unmarked numbers belong to inactive results. The call rests on the fitted dose curve; in most records, active means well fitted curve in the direction sought with a large enough effect; inconclusive means small, poorly fitted or top-dose-only effect, or another doubt; inactive means no such curve, though single readings can be large or run the other way.

The nature of the test: qHTS for Inhibitors of Glutaminase (GLS): Hit Confirmation using Cytotoxicity. The settings on record: HEK-293 viability, CellTiter-Glo luminescence, 24 h; series mostly up to 46.1 µM; activity change, negative = cytotoxicity: at the top concentration. The text has this: Glutaminase (GLS) catalyzes the hydrolysis of glutamine into glutamate and ammonia. It plays a critical role in glutaminolysis, which is an important energy source for proliferating cells. It was shown that c-Myc, an oncogenic transcription factor known to regulate microRNAs and to stimulate cell proliferation, increases glutamine metabolism by stimulating the expression of GLS via direct suppression of miR23a and miR23b. […] GLS is also thought to play a pathogenic role on HAD using a human HIV-1 infected macrophage system. […] GLS inhibition limits glutamate release and provides neuroprotection against HIV-1 infected macrophages. […] The overall goal of this project is to identify small molecule inhibitors of GLS through quantitative high throughput screening (qHTS) of the MLSMR. A validated potent and selective inhibitor can be used as a tool molecule to further study the pharmacology of its target as well as explore its potential therapeutic application in cancer and inflammatory neurological disorders, such as HIV1-associated dementia (HAD) and multiple sclerosis. This is a hit confirmation assay using a cytotoxic read-out to exclude cytotoxic compounds. Toxic compounds will be labeled as active and excluded in future experiment. NIH Chemical Genomics Center [NCGC] NIH Molecular Libraries Probe Centers Network [MLPCN] MLPCN Grant: DA032470 Assay Submitter (PI): Barbara S. Slusher, Johns Hopkins University
HEK-293 cells are grown in a flask up to 80% confluence. Cells will be trypsinized, washed, and resuspended in MEM Eagle + 10% FBS + 1% pen-strep media at the concentration of 120 cells/microl. Five microl/well of cell solution will be dispensed into a 1536-well assay plates (Greiner, solid white medium-binding plates) with Auror Discovery BioRAPTR Flying Reagent Dispenser (FRD; Beckton-Dickenson). Cells will be pre-incubated at 37 °C, 5% CO2 for 4hrs. Compound and control solutions (23nl) will then be transferred to the assay plate using the Kalypsys 1536 pin-tool. […] Luminescence signal will be read with PerkinElmer ViewLux plate reader after 30 min room temperature incubation.
Background: In qHTS, concentration-response curves come from the screen itself.
Take `CCN1C(=O)c2cccc3c(S(=O)(=O)Nc4ccccc4O)ccc1c23`: the “activity change, negative = cytotoxicity” value is -9.78%.
In the case of `O=C(O)c1cccc(S(=O)(=O)Nc2ccc(O)cc2Sc2nc3ccccc3s2)c1`, the “activity change, negative = cytotoxicity” value was -10.1%.
Take `COc1cc(OC)c(S(=O)(=O)Nc2ccccc2C(=O)O)cc1S(=O)(=O)Nc1ccccc1C(=O)O`: the “activity change, negative = cytotoxicity” value is 5.49%.
